{"source": "ChEMBL document CHEMBL4513146", "about": "“CO-ADD screening of Karazin Kharkiv National University (Ukraine) compounds”", "note": "Potency and affinity values are given separately."}
{"test_system": "Cryptococcus neoformans", "settings": "Concentration 32 ug.mL-1; ASSAY_TEST Inhibition of Fungal Growth; detection method Resazurin; Absorption (OD600-OD570); plate type 384well; NBS; CORNING #3640", "units": {"Inhibition": "%"}}
{"smiles": "COc1cccc(CN(c2ccc(Cl)cc2)S(=O)(=O)c2ccc3nncn3c2)c1", "Inhibition": -6.94}
{"smiles": "COc1ccc(C(=O)CSc2nnc3c(=O)n(-c4cccc(OC)c4)ccn23)cc1", "Inhibition": -12.42}
{"smiles": "Cc1ccc(NC(=O)Cn2c(=O)c3nnc(C)n3c3ccccc32)cc1F", "Inhibition": -16.64}
{"smiles": "CCc1ccccc1Sc1nccn2c(=O)n(CC(=O)Nc3cc(C)ccc3C)nc12", "Inhibition": -13.69}
{"smiles": "O=C(CSc1nnc2c(=O)n(Cc3ccc(F)cc3)ccn12)NCC1CCCO1", "note": "(centres undefined)", "Inhibition": -16.29}
{"smiles": "COc1ccc(-c2cc3c4nnc(SCC(=O)Nc5ccccc5Cl)n4ccn3n2)cc1", "Inhibition": -26.87}
{"smiles": "COc1ccc(NC(=O)c2ccc3nn(CC(=O)Nc4ccc5c(c4)OCCO5)c(=O)n3c2)cc1", "Inhibition": -23.54}
{"smiles": "CCOc1ccc(-n2ccn3c(SC(CC)C(=O)Nc4cc(F)ccc4F)nnc3c2=O)cc1", "note": "(centres undefined)", "Inhibition": -9.91}
{"smiles": "Cc1cc(C)cc(Nc2nc(C)cc3nn(CC(=O)Nc4ccc(F)cc4F)c(=O)n23)c1", "Inhibition": -6.19}
{"smiles": "Cc1cc(C)cc(N(Cc2ccccc2)S(=O)(=O)c2cccn3cnnc23)c1", "Inhibition": -4.73}
{"smiles": "Cc1ccc(-c2ccc3nnc(CCC(=O)NCc4ccc(Br)cc4)n3n2)cc1", "Inhibition": -7.91}
{"smiles": "O=C(Cn1nc2c(Oc3ccc(Cl)cc3)nccn2c1=O)Nc1ccc2c(c1)OCO2", "Inhibition": -10.77}
{"smiles": "O=C(Cn1nc2c(Sc3cccc(F)c3)nccn2c1=O)N1CCN(c2ccccc2)CC1", "Inhibition": -2.85}
{"smiles": "O=C(Cn1nc2c(SC3CCCCC3)nccn2c1=O)Nc1ccc(Br)cc1", "Inhibition": -23.31}
{"smiles": "Cc1cc2nn(CC(=O)Nc3cccc(F)c3)c(=O)n2c(Nc2ccc(F)c(C)c2)n1", "Inhibition": -7}
{"smiles": "Cc1ccc(-c2cc3c4nn(CC(=O)Nc5ccc6c(c5)OCO6)c(=O)n4ccn3n2)cc1C", "Inhibition": -8.66}
{"smiles": "O=C(Cn1nc2ccc(SCc3ccc(Cl)cc3)nn2c1=O)NCc1ccccc1", "Inhibition": -17.55}
{"smiles": "COc1ccc(-n2ccn3c(-c4cccc([N+](=O)[O-])c4)nnc3c2=O)cc1", "Inhibition": -14.9}
{"smiles": "Cc1ccccc1CSc1nnc2c(=O)n(-c3ccc(F)c(F)c3)ccn12", "Inhibition": -9.1}
{"smiles": "CCc1nnc2c(SCC(=O)Nc3cc(Cl)ccc3OC)nc3ccccc3n12", "Inhibition": -7.04}
{"smiles": "COc1ccc(NC(=O)c2ccc3nn(CC(=O)Nc4ccc(C(C)=O)cc4)c(=O)n3c2)cc1", "Inhibition": -6.52}
{"smiles": "C=Cc1ccc(CSc2nnc3c(=O)n(-c4cccc(OC)c4)ccn23)cc1", "Inhibition": -2.41}
{"smiles": "CC(C)c1nnc2c(SCC(=O)Nc3ccc4c(c3)OCO4)nc3ccccc3n12", "Inhibition": -20.34}
{"smiles": "Cc1ccc(-c2ccc3nn(CC(=O)Nc4ccc(C#N)cc4)c(=O)n3n2)cc1C", "Inhibition": -12.02}
{"smiles": "CCCCOc1ccc(-c2cc3c4nnc(SCC(=O)N(CC)c5ccccc5)n4ccn3n2)cc1", "Inhibition": -16.28}
{"smiles": "CCOc1ccc(C(=O)CSc2nnc3c(=O)n(-c4cccc(OC)c4)ccn23)cc1", "Inhibition": -12.78}
{"smiles": "COc1ccc(NC(=O)Cn2nc3c(N4CCOCC4)nccn3c2=O)cc1Cl", "Inhibition": -7.27}
{"smiles": "Cc1ccccc1Oc1nccn2c(=O)n(CC(=O)Nc3cc(Cl)ccc3Cl)nc12", "Inhibition": -9.52}
{"smiles": "CCc1nnc2c(=O)n(CC(=O)Nc3ccc(Br)cc3F)c3ccccc3n12", "Inhibition": -13.86}
{"smiles": "CCc1nnc2c(S(=O)(=O)N(Cc3ccc(C)cc3)c3ccc(C(C)C)cc3)cccn12", "Inhibition": -8.19}
{"smiles": "Cc1ccc(Cn2nc3c(=O)n(-c4cccc(Cl)c4C)ccn3c2=O)cc1", "Inhibition": -17.53}
{"smiles": "O=C(CSc1nnc2n(CC3CCCO3)c(=O)c3sccc3n12)Nc1ccc(F)cc1Cl", "note": "(centres undefined)", "Inhibition": -23.1}
{"smiles": "CCOc1ccc(NC(=O)Cn2nc3c4cc(-c5ccc(C)c(C)c5)nn4ccn3c2=O)cc1", "Inhibition": -13.03}
{"smiles": "Cc1nnc2c(=S)[nH]c3ccccc3n12", "Inhibition": -43.69}
{"smiles": "Cc1cc2nn(CC(=O)Nc3ccc(F)c(F)c3)c(=O)n2c(Nc2ccc(C)c(F)c2)n1", "Inhibition": -7.92}
{"smiles": "CSc1cccc(NC(=O)Cn2nc3ccc(C(=O)NCc4ccccc4)cn3c2=O)c1", "Inhibition": -20.24}
{"smiles": "O=C(Cn1nc2ccc(Sc3cccc(F)c3)nn2c1=O)NCc1ccc(Cl)cc1", "Inhibition": -3.51}
{"smiles": "O=c1n(Cc2cccc(C(F)(F)F)c2)nc2c(S(=O)(=O)N3CCCC3)cccn12", "Inhibition": -8.52}
{"smiles": "COc1cccc(CNC(=O)CCc2nnc3ccc(-c4ccc(C)cc4)nn23)c1", "Inhibition": -1.51}
